Among the test systems are HCT-15 colon; HT29 colon; SNB-75 CNS; SNB-19 CNS; U251 CNS; PC-3 prostate; SK-MEL-5 melanoma; UACC-62 melanoma; LOX IMVI melanoma; SK-MEL-28 melanoma; EKVX NSCLC; SN12C renal; UO-31 renal; TK-10 renal; ACHN renal; CAKI-1 renal; A498 renal; CCRF-CEM leukemia; MOLT-4 leukemia.
Assay in all cases: NCI-60 one-dose screen, 48 h (100 = growth as untreated, 0 = no growth, -100 = all killed)
Conditions in all cases: 10 µM unless noted

Molecules are shown by their SMILES. The panel holds about 83,000 compounds, 20% with a hit somewhere; the sample as a whole holds those more often.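 Assay: single dose, 48 h. Readout: percent growth (0 = no net growth; negative = cell death). Active: <10.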 A number with no mark means an inactive call. Activity calls are given as the source filed them.

With `CC/C(=C(\c1ccc(OCCN2CCCCCCC2)cc1)c1ccc(OC(=O)C2CCCCC2)cc1)c1ccc(Cl)cc1`, the growth with HCT-15 colon is 94.3%; with HT29 colon it was 86.9%; in the test with SNB-75 CNS, 99.7%; in the test with SNB-19 CNS it was 110%; in the test on U251 CNS it was 98.9%; in the test on PC-3 prostate, 91.4%. For the same compound, the growth with SK-MEL-5 melanoma was 102%; in the test with UACC-62 melanoma, 108%; in the test with LOX IMVI melanoma, 102%; with SK-MEL-28 melanoma, 96.3%; in the test on EKVX NSCLC it was 105%; with SN12C renal, 93.6%. For the same compound, the growth with UO-31 renal is 73.8%; in the test on TK-10 renal, 110%; in the test on ACHN renal it was 97.2%; in the test with CAKI-1 renal, 93.8%; with A498 renal, 63.7%; with CCRF-CEM leukemia, 88.9%. Also, the growth with MOLT-4 leukemia is 88.9%.

As to `COc1cc(Nc2ncc3c(n2)-c2ccc(Cl)cc2C(c2c(F)cccc2OC)=NC3)ccc1C(=O)O`, the growth was 37.2% in the test on HCT-15 colon; 40.7% with HT29 colon; 91.6% in the test with SNB-75 CNS; 74.1% with SNB-19 CNS; 51.6% in the test with U251 CNS; 60.7% in the test on PC-3 prostate. For the same compound, the growth with SK-MEL-5 melanoma is 67.8%; in the test on UACC-62 melanoma, 64.6%; in the test with LOX IMVI melanoma, 35.9%; with SK-MEL-28 melanoma it was 84.7%; with EKVX NSCLC it was 89.9%; in the test on SN12C renal, 72.6%. Further, the growth with UO-31 renal was 51.7%; in the test with TK-10 renal, 63.9%; in the test with ACHN renal, 64.4%; with CAKI-1 renal it was 68.2%; with A498 renal, 63.2%; in the test on CCRF-CEM leukemia, 47.2%. For the same compound, in the test with MOLT-4 leukemia, the growth was 52.8%.

In the case of `CN1CCN(c2ccc(C(=O)Nc3n[nH]c4ccc(Cc5cc(F)cc(F)c5)cc34)c(NC3CCOCC3)c2)CC1`, the growth is -65.7% (active) in the test with HCT-15 colon; -56.8% (active) with HT29 colon; -93.2% (active) in the test with SNB-75 CNS; -50.3% (active) with SNB-19 CNS; -83.7% (active) in the test on U251 CNS; -12.3% (active) with PC-3 prostate. Besides, the growth in the test with SK-MEL-5 melanoma was -96.5% (active); in the test on UACC-62 melanoma, -78.4% (active); in the test on LOX IMVI melanoma it was -89.7% (active); in the test with SK-MEL-28 melanoma, -87% (active); in the test on EKVX NSCLC, 8.7% (active); in the test on SN12C renal, -6.17% (active). Further, the growth is -90.7% (active) in the test on UO-31 renal; -5.76% (active) in the test on TK-10 renal; -7.72% (active) with ACHN renal; -80.7% (active) in the test on CAKI-1 renal; -54.8% (active) in the test with A498 renal; 1.8% (active) in the test on CCRF-CEM leukemia. In the test with MOLT-4 leukemia, the growth is -20.4% (active).

As to `CC(=O)C1=C(C)NC(SCc2nnc(-c3ccc(C)cc3)o2)=NC1c1ccc(F)cc1` (configuration not stated), the growth with HCT-15 colon is 101%; in the test with HT29 colon it was 110%; with SNB-75 CNS, 98.5%; in the test with SNB-19 CNS it was 94.1%; in the test on U251 CNS, 95.2%; in the test on PC-3 prostate, 85.3%. Also, the growth in the test with SK-MEL-5 melanoma was 99%; in the test with UACC-62 melanoma, 84.6%; in the test with LOX IMVI melanoma, 93.2%; in the test with SK-MEL-28 melanoma it was -78.4% (active); in the test on EKVX NSCLC, 107%; in the test with SN12C renal it was 93.1%. The growth was 83.6% with UO-31 renal; 85.6% in the test with TK-10 renal; 92% in the test on ACHN renal; 88% in the test on CAKI-1 renal; 109% in the test on A498 renal; 88.1% with CCRF-CEM leukemia. The growth with MOLT-4 leukemia was 94.1%.

As for `CCCCn1c(C)nc2ccc(Nc3nc(N4CCN(C)CC4)nc4nc[nH]c34)cc21`, the growth in the test with HCT-15 colon was 110%; in the test on HT29 colon it was 90.9%; in the test on SNB-75 CNS it was 63.5%; with SNB-19 CNS, 95.6%; in the test with U251 CNS it was 82.9%; in the test on PC-3 prostate, 84.2%. The growth in the test with SK-MEL-5 melanoma was 86.8%; in the test on UACC-62 melanoma, 91.9%; with LOX IMVI melanoma, 83.9%; in the test on SK-MEL-28 melanoma, 109%; in the test with EKVX NSCLC, 96.9%; in the test with SN12C renal, 87.3%. Besides, the growth in the test on UO-31 renal was 83.7%; in the test with TK-10 renal it was 104%; with ACHN renal, 106%; with CAKI-1 renal it was 99.8%; in the test on A498 renal it was 71.7%; in the test on CCRF-CEM leukemia, 90.5%. Also, in the test with MOLT-4 leukemia, the growth is 87.1%.

As to `COc1cc2cc(NCc3ccc(F)cc3)nc(C)c2cc1OC`, the growth with HCT-15 colon was 50.9%; with HT29 colon, 11.9%; in the test with SNB-75 CNS, 101%; in the test on SNB-19 CNS, 43.8%; with U251 CNS it was 29.7%; in the test on PC-3 prostate, 48.2%. Besides, the growth was 38.3% in the test with SK-MEL-5 melanoma; 27.8% with UACC-62 melanoma; 6.57% (active) in the test on LOX IMVI melanoma; 35.4% in the test on SK-MEL-28 melanoma; 78.7% in the test on EKVX NSCLC; 51% in the test on SN12C renal. For the same compound, the growth in the test on UO-31 renal was 49.6%; in the test on TK-10 renal it was 46.7%; in the test on ACHN renal it was 60.4%; in the test on CAKI-1 renal, 67%; in the test on A498 renal, 27.4%; in the test on CCRF-CEM leukemia, 41.9%. Also, the growth in the test with MOLT-4 leukemia was 35.2%.

For the compound `Brc1ccc([I+]c2ccc(Br)cc2)cc1`, the growth with HCT-15 colon was 49.3%; in the test with HT29 colon it was 5.37% (active); in the test with SNB-75 CNS, -82.2% (active); in the test with SNB-19 CNS, -92.4% (active); in the test on U251 CNS it was -85% (active); in the test with PC-3 prostate, 24.7%. Also, the growth in the test with SK-MEL-5 melanoma was -82.9% (active); in the test on UACC-62 melanoma it was 27%; in the test on LOX IMVI melanoma, 20.4%; in the test with SK-MEL-28 melanoma, -14.6% (active); with EKVX NSCLC, 19.3%; in the test with SN12C renal, -26.9% (active). The growth is 51.2% in the test with UO-31 renal; -18% (active) in the test on TK-10 renal; 39% in the test on ACHN renal; 51.2% in the test on CAKI-1 renal; 71.6% with A498 renal; 20.3% in the test on CCRF-CEM leukemia. Further, the growth with MOLT-4 leukemia is 19.9%.

Take `CNC(=O)c1cc(Oc2cccc3nc(Nc4ccc(Cl)c(F)c4)ccc23)ccn1`: the growth with HCT-15 colon was 59.3%; with HT29 colon, 82.5%; in the test with SNB-75 CNS, -11.7% (active); with SNB-19 CNS, 30.3%; in the test on U251 CNS it was 53.3%; in the test on PC-3 prostate it was 66.1%. Moreover, the growth in the test on SK-MEL-5 melanoma is 44.8%; in the test on UACC-62 melanoma, 52.3%; with LOX IMVI melanoma, 59.6%; in the test with SK-MEL-28 melanoma, 48.8%; in the test with EKVX NSCLC, 71.1%; with SN12C renal, 63.2%. For the same compound, the growth with UO-31 renal was 81.6%; with TK-10 renal, 54.1%; in the test on ACHN renal it was 38.5%; in the test on CAKI-1 renal, 87.9%; in the test with A498 renal it was 83.8%; in the test with CCRF-CEM leukemia it was 91.3%. For the same compound, in the test with MOLT-4 leukemia, the growth was 69.2%.
